Results reported in PubChem BioAssay AID1159580 (chemical genetic matrix, 2015).
Screen size: about 5,500 compounds; about 2,000 (36%) were called active. Roughly 18% stayed inconclusive and do not appear here. The list shows a part of the results. Unmarked numbers belong to inactive results. Cut-off read from the data, not from the text of the source: active = normalized growth mostly below about 0.91 (no sharp cut-off); inconclusive = no clear call, values can overlap the other calls; inactive = mostly above about 0.92.

Test: chemical genetic growth profiling, strain panel (AID 1159580);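 note: tested at 20 µM; growth read once vehicle control cultures reached saturation at 30 °C; 1 = growth at the plate median or of vehicle wells; lower values mean less growth of the strain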
Details: S. cerevisiae deletion strains, growth OD
[1] = locus YHR030C, strain SLT2, stronger effect = lower value
[2] = locus YHR079C, strain IRE1, stronger effect = lower value
[3] = locus YJL095W, strain BCK1, stronger effect = lower value
[4] = locus YJR066W, strain TOR1, stronger effect = lower value
[5] = locus YLR113W, strain HOG1, stronger effect = lower value
[6] = locus YNL183C, strain NPR1, stronger effect = lower value
[7] = locus YOR231W, strain MKK1, stronger effect = lower value
[8] = locus YPL256C, strain CLN2, stronger effect = lower value

Q: Which normalized growth [1] does the source give for `O=C1c2ccccc2C(=O)C1c1ccc(Br)cc1` here?
A: 0.851 (active)

Q: What about the normalized growth [2] of the same compound?
A: 0.816 (active)

Q: And the normalized growth [3]?
A: 0.888

Q: And the normalized growth [4]?
A: 0.823 (active)

Q: What about the normalized growth [5] of the same compound?
A: 0.717 (active)

Q: What about the normalized growth [6] of the same compound?
A: 0.818 (active)

Q: And the normalized growth [7]?
A: 0.853 (active)

Q: And the normalized growth [8]?
A: 0.712 (active)

Q: For `COc1ccc(C2CC(c3ccc(C)cc3C)=NN2C(C)=O)cc1` (centres undefined), which normalized growth (locus YAR019C, strain CDC15, stronger effect = lower value) is on record?
A: 0.997

Q: And the normalized growth (locus YBL105C, strain PKC1, stronger effect = lower value)?
A: 0.993

Q: And the normalized growth (locus YBR135W, strain CKS1, stronger effect = lower value)?
A: 0.984

Q: And the normalized growth (locus YBR136W, strain MEC1, stronger effect = lower value)?
A: 0.981

Q: What about the normalized growth (locus YBR160W, strain CDC28, stronger effect = lower value) of the same compound?
A: 0.995

Q: What about the normalized growth (locus YDL017W, strain CDC7, stronger effect = lower value) of the same compound?
A: 0.992

Q: What about the normalized growth (locus YDL028C, strain MPS1, stronger effect = lower value) of the same compound?
A: 0.984

Q: And the normalized growth (locus YDL101C, strain DUN1, stronger effect = lower value)?
A: 0.987

Q: And the normalized growth (locus YDL108W, strain KIN28, stronger effect = lower value)?
A: 0.977

Q: And the normalized growth (locus YDL132W, strain cdc53, stronger effect = lower value)?
A: 0.994

Q: What about the normalized growth (locus YDL214C, strain PRR2, stronger effect = lower value) of the same compound?
A: 0.872

Q: What about the normalized growth (locus YDR052C, strain DBF4, stronger effect = lower value) of the same compound?
A: 0.999

Q: What about the normalized growth (locus YDR054C, strain cdc34, stronger effect = lower value) of the same compound?
A: 0.983

Q: And the normalized growth (locus YDR226W, strain ADK1, stronger effect = lower value)?
A: 0.985

Q: And the normalized growth (locus YDR477W, strain SNF1, stronger effect = lower value)?
A: 0.919

Q: What about the normalized growth (locus YER123W, strain YCK3, stronger effect = lower value) of the same compound?
A: 0.85

Q: And the normalized growth (locus YER133W, strain GLC7, stronger effect = lower value)?
A: 0.911

Q: What about the normalized growth (locus YFL009W, strain cdc4, stronger effect = lower value) of the same compound?
A: 0.984

Q: And the normalized growth (locus YFL029C, strain CAK1, stronger effect = lower value)?
A: 0.994

Q: And the normalized growth (locus YFR003C, strain YPI1, stronger effect = lower value)?
A: 0.988

Q: And the normalized growth (locus YFR019W, strain FAB1, stronger effect = lower value)?
A: 0.937

Q: And the normalized growth (locus YFR028C, strain CDC14, stronger effect = lower value)?
A: 0.981

Q: And the normalized growth (locus YGR040W, strain KSS1, stronger effect = lower value)?
A: 0.89

Q: And the normalized growth (locus YGR052W, strain FMP48, stronger effect = lower value)?
A: 0.971

Q: What about the normalized growth (locus YGR092W, strain DBF2, stronger effect = lower value) of the same compound?
A: 0.909

Q: What about the normalized growth [1] of the same compound?
A: 1.04

Q: What about the normalized growth [2] of the same compound?
A: 0.971

Q: And the normalized growth (locus YHR082C, strain KSP1, stronger effect = lower value)?
A: 0.984

Q: And the normalized growth (locus YHR205W, strain SCH9, stronger effect = lower value)?
A: 0.931

Q: And the normalized growth (locus YIL147C, strain SLN1, stronger effect = lower value)?
A: 0.978

Q: What about the normalized growth [3] of the same compound?
A: 0.967

Q: What about the normalized growth (locus YJL128C, strain PBS2, stronger effect = lower value) of the same compound?
A: 0.907

Q: And the normalized growth (locus YJL157C, strain FAR1, stronger effect = lower value)?
A: 0.889

Q: What about the normalized growth (locus YJR016C, strain ILV3, stronger effect = lower value) of the same compound?
A: 0.994

Q: What about the normalized growth (locus YJR066W, strain TOR1 (second series), stronger effect = lower value) of the same compound?
A: 0.881

Q: And the normalized growth [4]?
A: 0.978

Q: What about the normalized growth (locus YKL048C, strain ELM1, stronger effect = lower value) of the same compound?
A: 0.955

Q: And the normalized growth (locus YKL067W, strain YNK1, stronger effect = lower value)?
A: 0.908

Q: What about the normalized growth (locus YKL101W, strain HSL1, stronger effect = lower value) of the same compound?
A: 0.905

Q: What about the normalized growth (locus YKL193C, strain SDS22, stronger effect = lower value) of the same compound?
A: 0.989

Q: What about the normalized growth (locus YKL203C, strain TOR2, stronger effect = lower value) of the same compound?
A: 0.981

Q: And the normalized growth [5]?
A: 0.868

Q: What about the normalized growth (locus YLR133W, strain CKI1, stronger effect = lower value) of the same compound?
A: 0.93

Q: What about the normalized growth (locus YLR403W, strain SFP1, stronger effect = lower value) of the same compound?
A: 0.916

Q: And the normalized growth (locus YML070W, strain DAK1, stronger effect = lower value)?
A: 0.888

Q: What about the normalized growth (locus YMR001C, strain CDC5, stronger effect = lower value) of the same compound?
A: 0.998

Q: And the normalized growth (locus YMR205C, strain PFK2 (second series), stronger effect = lower value)?
A: 0.913

Q: What about the normalized growth (locus YMR277W, strain FCP1, stronger effect = lower value) of the same compound?
A: 0.986

Q: What about the normalized growth (locus YNL006W, strain LST8, stronger effect = lower value) of the same compound?
A: 0.998

Q: What about the normalized growth (locus YNL020C, strain ARK1, stronger effect = lower value) of the same compound?
A: 0.914

Q: What about the normalized growth (locus YNL161W, strain CBK1, stronger effect = lower value) of the same compound?
A: 0.997

Q: And the normalized growth [6]?
A: 0.995

Q: And the normalized growth (locus YNL207W, strain RIO2, stronger effect = lower value)?
A: 0.991

Q: What about the normalized growth (locus YNL222W, strain SSU72, stronger effect = lower value) of the same compound?
A: 0.991

Q: What about the normalized growth (locus YNL307C, strain MCK1 (second series), stronger effect = lower value) of the same compound?
A: 0.931

Q: What about the normalized growth (locus YOL078W, strain AVO1, stronger effect = lower value) of the same compound?
A: 0.994

Q: What about the normalized growth (locus YOL136C, strain PFK27, stronger effect = lower value) of the same compound?
A: 0.887

Q: What about the normalized growth (locus YOR061W, strain CKA2, stronger effect = lower value) of the same compound?
A: 0.881

Q: And the normalized growth (locus YOR119C, strain RIO1, stronger effect = lower value)?
A: 0.979

Q: And the normalized growth [7]?
A: 0.927

Q: And the normalized growth (locus YOR329C, strain SCD5, stronger effect = lower value)?
A: 0.997

Q: What about the normalized growth (locus YPL031C, strain PHO85, stronger effect = lower value) of the same compound?
A: 0.917

Q: What about the normalized growth (locus YPL153C, strain RAD53, stronger effect = lower value) of the same compound?
A: 0.905

Q: What about the normalized growth (locus YPL204W, strain HRR25, stronger effect = lower value) of the same compound?
A: 0.922

Q: And the normalized growth (locus YPL209C, strain IPL1, stronger effect = lower value)?
A: 0.998

Q: And the normalized growth [8]?
A: 0.975

Q: And the normalized growth (locus YPR025C, strain CCL1, stronger effect = lower value)?
A: 0.992

Q: What about the normalized growth (locus YPR106W, strain ISR1, stronger effect = lower value) of the same compound?
A: 0.979

Q: And the normalized growth (locus YPR111W, strain DBF20, stronger effect = lower value)?
A: 0.977

Q: What about the normalized growth (strain NNK1, stronger effect = lower value) of the same compound?
A: 0.97

Q: What about the normalized growth (strain TSCII, stronger effect = lower value) of the same compound?
A: 0.995
